From the supplement of paper PMC3545927 come the findings set out here.

The other results are listed elsewhere or left out. How many sequences the whole screen found active is unknown.

This assay has as its target furin, P09958. The experiment in a line: furin cleavage Z-score vs untreated control; higher = more cleavage, active = 3.5 or more, inactive = 1 or less, 8 variable residues between constant flanks. Summed up: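 Furin cleavage was scored on 8-mer peptides joined to a cDNA oligonucleotide and bound to magnetic beads at the N-terminus. Digestion with purified furin (1:10 enzyme:substrate, 0.01 ml, 50 mM HEPES pH 7.5, CaCl2, NaCl) lasted 7.5, 15 or 30 min. Freed DNA was tagged with adapters by PCR, sequenced and counted; the cleavage Z-score is the lowess-adjusted log count versus furin-free reactions, scaled by median absolute deviation.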

Sequence of furin, P09958 (P09958 whole entry): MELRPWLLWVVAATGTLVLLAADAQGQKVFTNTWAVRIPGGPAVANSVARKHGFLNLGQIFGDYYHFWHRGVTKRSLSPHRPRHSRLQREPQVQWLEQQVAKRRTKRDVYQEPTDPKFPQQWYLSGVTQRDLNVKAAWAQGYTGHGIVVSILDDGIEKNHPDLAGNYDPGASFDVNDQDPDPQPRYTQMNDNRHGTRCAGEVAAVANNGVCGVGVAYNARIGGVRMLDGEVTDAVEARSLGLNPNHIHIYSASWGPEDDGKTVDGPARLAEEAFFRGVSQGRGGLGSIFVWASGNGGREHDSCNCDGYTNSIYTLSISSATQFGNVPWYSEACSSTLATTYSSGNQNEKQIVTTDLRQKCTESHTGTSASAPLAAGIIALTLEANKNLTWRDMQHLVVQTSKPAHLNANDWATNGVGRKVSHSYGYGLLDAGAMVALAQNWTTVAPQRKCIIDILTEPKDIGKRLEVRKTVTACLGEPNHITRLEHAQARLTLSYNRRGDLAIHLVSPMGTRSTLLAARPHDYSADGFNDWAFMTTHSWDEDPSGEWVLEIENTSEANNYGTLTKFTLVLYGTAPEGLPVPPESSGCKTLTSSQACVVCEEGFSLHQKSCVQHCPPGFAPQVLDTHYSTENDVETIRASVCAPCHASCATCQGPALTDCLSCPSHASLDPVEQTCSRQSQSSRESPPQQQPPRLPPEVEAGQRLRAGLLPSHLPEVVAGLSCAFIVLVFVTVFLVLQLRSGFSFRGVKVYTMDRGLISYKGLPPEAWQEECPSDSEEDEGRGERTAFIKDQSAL

B1: HC1431 (peptide)
chain: CASVWKDLLEAGNASASA
For the sequence B1, the “furin cleavage Z-score” value (7.5 min) was -0.463 (inactive), the “furin cleavage Z-score” value (15 min) was 0.374 (inactive) and the “furin cleavage Z-score” value (30 min) was -0.00259 (inactive).

B2: HC1135 (peptide)
chain: CASSLTVTQLAGNASASA
Turning to B2, the “furin cleavage Z-score” value reads like this: (7.5 min) 0.41 (inactive); (15 min) -0.51 (inactive); (30 min) -0.191 (inactive).

B3: HC1244 (peptide)
chain: CADVAVLTSMAGNASASA
Regarding B3, the “furin cleavage Z-score” value runs as follows: (7.5 min) 0.796 (inactive); (15 min) 0.438 (inactive); (30 min) -0.848 (inactive).

B4: HC2490 (peptide)
chain: CASVPCSAHLAGNASASA
As for B4, the “furin cleavage Z-score” value by setting is: (7.5 min) 0.673 (inactive); (15 min) 0.436 (inactive); (30 min) 1.54.

B5: HC1262 (peptide)
chain: CAASQLSAPSAGNASASA
B5: the “furin cleavage Z-score” value is 0.172 (inactive) (7.5 min), 0.594 (inactive) (15 min) and 2.91 (30 min).

B6: HC78 (peptide)
chain: CATTPCNGSWAGNASASA
For B6, the “furin cleavage Z-score” value is -0.41 (inactive) (7.5 min), 0.152 (inactive) (15 min) and 0.215 (inactive) (30 min).

B7: HC579 (peptide)
chain: CARYISWCLWAGNASASA
On to B7, for which the “furin cleavage Z-score” value runs as follows: (7.5 min) -0.0545 (inactive); (15 min) 0.138 (inactive); (30 min) 0.846 (inactive).

B8: HC2259 (peptide)
chain: CAEVVTSTWPAGNASASA
With B8, the “furin cleavage Z-score” value is, setting by setting: (7.5 min) -1.41 (inactive); (15 min) -0.126 (inactive); (30 min) 0.24 (inactive).

B9: FS-347 (peptide)
chain: CALAQRQRRIAGNASASA
For the sequence B9, the “furin cleavage Z-score” value by setting is: (7.5 min) 0.264 (inactive); (15 min) -0.423 (inactive); (30 min) 0.578 (inactive).

B10: FS-86 (peptide)
chain: CARPQPQRRAAGNASASA
B10: the “furin cleavage Z-score” value was 2.58 (7.5 min), 5.58 (active) (15 min) and 5.07 (active) (30 min).

B11: FS-1253 (peptide)
chain: CAQRQRQRRAAGNASASA
In the case of B11, the “furin cleavage Z-score” value runs as follows: (7.5 min) 8.09 (active); (15 min) 6.53 (active); (30 min) 6.09 (active).

B12: FS-3196 (peptide)
chain: CARLKKKVKQAGNASASA
For the sequence B12, the “furin cleavage Z-score” value is, setting by setting: (7.5 min) -1.36 (inactive); (15 min) -0.919 (inactive); (30 min) 0.354 (inactive).

B13: FS-2351 (peptide)
chain: CARLKRRVKSAGNASASA
In the case of B13, the “furin cleavage Z-score” value is, setting by setting: (7.5 min) 4.89 (active); (15 min) 6 (active); (30 min) 4.82 (active).

B14: FS-2708 (peptide)
chain: CARLKRRLVPAGNASASA
Take B14: the “furin cleavage Z-score” value (7.5 min) turned out to be 2.61, the “furin cleavage Z-score” value (15 min) is 4.61 (active) and the “furin cleavage Z-score” value (30 min) was 5.01 (active).

B15: HC1994 (peptide)
chain: CAKVCCSMSYAGNASASA
In the case of B15, the “furin cleavage Z-score” value (7.5 min) is 1.97, the “furin cleavage Z-score” value (15 min) is 0.312 (inactive) and the “furin cleavage Z-score” value (30 min) is 0.855 (inactive).

B16: FS-2312 (peptide)
chain: CARSRRGIFIAGNASASA
Consider B16, for which the “furin cleavage Z-score” value (7.5 min) was found to be 1.57, the “furin cleavage Z-score” value (15 min) stood at 2.13 and the “furin cleavage Z-score” value (30 min) is 4.7 (active).

B17: FS-1908 (peptide)
chain: CARLRRGLAAAGNASASA
On to B17, for which the “furin cleavage Z-score” value is 0.841 (inactive) (7.5 min), 1.22 (15 min) and 1.44 (30 min).

B18: FS-2012 (peptide)
chain: CARFDRQIFIAGNASASA
Regarding B18, the “furin cleavage Z-score” value by setting is: (7.5 min) -0.31 (inactive); (15 min) -0.173 (inactive); (30 min) -0.368 (inactive).

B19: FS-2816 (peptide)
chain: CARSRRGLFAAGNASASA
Turning to B19, the “furin cleavage Z-score” value was 2.59 (7.5 min), 2.97 (15 min) and 6.66 (active) (30 min).

B20: FS-3153 (peptide)
chain: CAREKRGPSGAGNASASA
Regarding B20, the “furin cleavage Z-score” value (7.5 min) is 0.65 (inactive), the “furin cleavage Z-score” value (15 min) is -0.112 (inactive) and the “furin cleavage Z-score” value (30 min) is 0.123 (inactive).

B21: FU1 (peptide)
chain: CAREKRGLFGAGNASASA
In the case of B21, the “furin cleavage Z-score” value reads like this: (7.5 min) 0.425 (inactive); (15 min) 4.29 (active); (30 min) 0.496 (inactive).

B22: FS-2329 (peptide)
chain: CAREKRFCTGAGNASASA
Take B22: the “furin cleavage Z-score” value is 2.75 (7.5 min), 4.22 (active) (15 min) and 4.58 (active) (30 min).

B23: FS-1694 (peptide)
chain: CAREKRFTFVAGNASASA
As to B23, the “furin cleavage Z-score” value is, setting by setting: (7.5 min) -0.942 (inactive); (15 min) 0.437 (inactive); (30 min) 3.16.

B24: FS-2549 (peptide)
chain: CAREKRGWTMAGNASASA
Consider B24, for which the “furin cleavage Z-score” value runs as follows: (7.5 min) 0.613 (inactive); (15 min) 1.51; (30 min) 2.06.

B25: HC2072 (peptide)
chain: CAVVCCSMEYAGNASASA
For B25, the “furin cleavage Z-score” value runs as follows: (7.5 min) -2.66 (inactive); (15 min) 0.354 (inactive); (30 min) 1.04.

B26: HC854 (peptide)
chain: CAGGRHLIFCAGNASASA
Consider B26, for which the “furin cleavage Z-score” value is, setting by setting: (7.5 min) -0.514 (inactive); (15 min) -0.469 (inactive); (30 min) -1.05 (inactive).

B27: HC949 (peptide)
chain: CAKQSGENLPAGNASASA
As for B27, the “furin cleavage Z-score” value is 0.51 (inactive) (7.5 min), -0.215 (inactive) (15 min) and -0.135 (inactive) (30 min).

B28: HC1549 (peptide)
chain: CAEYDLELITAGNASASA
Consider B28, for which the “furin cleavage Z-score” value runs as follows: (7.5 min) -0.697 (inactive); (15 min) -1.21 (inactive); (30 min) -2.02 (inactive).

B29: FS-297 (peptide)
chain: CASLKKIKRSAGNASASA
Regarding B29, the “furin cleavage Z-score” value (7.5 min) was 7.52 (active), the “furin cleavage Z-score” value (15 min) was 5.89 (active) and the “furin cleavage Z-score” value (30 min) was 5.86 (active).

B30: FS-1515 (peptide)
chain: CACPNIIKRSAGNASASA
For B30, the “furin cleavage Z-score” value is, setting by setting: (7.5 min) 2.47; (15 min) 0.593 (inactive); (30 min) 1.43.

B31: FS-1179 (peptide)
chain: CAVRTRIKRSAGNASASA
On to B31, for which the “furin cleavage Z-score” value is 12.5 (active) (7.5 min), 13.6 (active) (15 min) and 9.29 (active) (30 min).

B32: FS-46 (peptide)
chain: CAKSSRIKRSAGNASASA
Turning to B32, the “furin cleavage Z-score” value is 11.3 (active) (7.5 min), 10.3 (active) (15 min) and 8.65 (active) (30 min).

B33: HC706 (peptide)
chain: CAASPKGPVIAGNASASA
For B33, the “furin cleavage Z-score” value (7.5 min) is 0.401 (inactive), the “furin cleavage Z-score” value (15 min) is -0.666 (inactive) and the “furin cleavage Z-score” value (30 min) is -0.477 (inactive).

B34: HC766 (peptide)
chain: CATDNSSPPVAGNASASA
With B34, the “furin cleavage Z-score” value is, setting by setting: (7.5 min) 0.776 (inactive); (15 min) 0.102 (inactive); (30 min) -1.25 (inactive).

B35: HC822 (peptide)
chain: CAATSILGIGAGNASASA
For the sequence B35, the “furin cleavage Z-score” value is -1.81 (inactive) (7.5 min), -0.57 (inactive) (15 min) and 0.323 (inactive) (30 min).

B36: FS-330 (peptide)
chain: CAGNRRLKRFAGNASASA
For the sequence B36, the “furin cleavage Z-score” value was 8.6 (active) (7.5 min), 8.74 (active) (15 min) and 8.35 (active) (30 min).

B37: FS-403 (peptide)
chain: CAATSRTKRFAGNASASA
Consider B37, for which the “furin cleavage Z-score” value is, setting by setting: (7.5 min) 8.04 (active); (15 min) 8.57 (active); (30 min) 8.59 (active).

B38: FS-1291 (peptide)
chain: CATHRRTKRFAGNASASA
As for B38, the “furin cleavage Z-score” value is 4.37 (active) (7.5 min), 4.6 (active) (15 min) and 3.54 (active) (30 min).

B39: FS-781 (peptide)
chain: CAGHFRLKRTAGNASASA
Take B39: the “furin cleavage Z-score” value by setting is: (7.5 min) 7.47 (active); (15 min) 7.94 (active); (30 min) 7.12 (active).

B40: FS-728 (peptide)
chain: CATLKRTRKFAGNASASA
On to B40, for which the “furin cleavage Z-score” value reads like this: (7.5 min) 0.831 (inactive); (15 min) 2.85; (30 min) 1.42.

B41: FS-576 (peptide)
chain: CAYIRRTKRFAGNASASA
As for B41, the “furin cleavage Z-score” value was 1.05 (7.5 min), 1.14 (15 min) and 0.61 (inactive) (30 min).

B42: HC38 (peptide)
chain: CAMEECNQHLAGNASASA
For the sequence B42, the “furin cleavage Z-score” value is 0.469 (inactive) (7.5 min), 2.66 (15 min) and 0.708 (inactive) (30 min).
